From PubChem BioAssay (NCI)
This is part of a sample that, as a whole, favours compounds with a hit. Of some 83,000 tested, about 20% had one in any assay.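 Assay: single dose, 48 h. Readout: percent growth (0 = no net growth; negative = cell death). Active: <10.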 Activity calls are given as the source filed them.

These compounds were tested on SK-MEL-5 melanoma (assay: NCI-60 one-dose screen, 48 h (100 = growth as untreated, 0 = no growth, -100 = all killed)). Settings: 10 µM unless noted.
In the case of `Fc1ccc(C2=NN(c3ccccc3)C(c3sc(N(CCCl)CCCl)nc3Cl)C2)cc1` (stereo unspecified), the growth is reported as 83.2% (inactive). For `CC[C@H](C)[C@H](NC(=O)Nc1ccccc1)C(=O)N(C)[C@H](C[C@@H](OC(C)=O)c1nc(C(=O)N[C@@H](Cc2ccccc2)C[C@H](C)C(=O)OC)cs1)C(C)C`, the growth was -70.3% (active). For `c1ccc(CCN2CCCCC2Cc2ccccc2)cc1` (stereo unspecified), the growth was 94.8% (inactive). With `CC(=O)O[C@H]1CCC2(C)C(=CCC3C2CCC2(C)/C(=N/OC(=O)c4ccc(N(CCCl)CCCl)cc4)CCC32)C1` (stereo partly specified) the growth was 73.2% (inactive). `O=C(N/N=C/c1ccc(N(CCCl)CCCl)cc1)c1cc(=O)[nH]c(=O)[nH]1` was tested, and the growth was 98.9% (inactive). `O=[As]c1ccc(C(=O)c2ccc(Oc3ccccc3)cc2)cc1` (stereo unspecified) was tested, and the growth was -100% (active). With `Cc1cc(NC(=O)NCCOc2ccc(N3C(N)=NC(N)=NC3(C)C)cc2Cl)ccc1S(=O)(=O)F` the growth was 23.1% (inactive). With `COc1ccc2c(c1)NC1=C(C(=O)OC1)C2c1cc(OC)c(OC)c(OC)c1` (stereo unspecified) the growth was -49.1% (active). With `C=CCc1ccc(OC(=O)Cc2ccccc2)c(OC)c1` the growth was 102% (inactive). With `CC(C)(O)/C=C/C(=O)[C@](C)(O)[C@H]1[C@H](O)C[C@@]2(C)[C@@H]3CC=C4[C@@H](C=C(O)C(=O)C4(C)C)[C@]3(C)C(=O)C[C@]12C` the growth was -78.4% (active). `C[C@]12CCc3sc(-c4ccc(Cl)cc4)nc3C1=CC[C@@H]1[C@@H]2CC[C@]2(C)C(=O)CC[C@@H]12` was tested, and the growth was 62.4% (inactive). `C=CCC1(CC)C(=O)NC(=S)NC1=O` was tested, and the growth was 95.7% (inactive). In the case of `NC(Cc1ccc2c(c1)OCO2)c1ccc2c(c1)OCO2` (stereo unspecified), the growth is reported as 103% (inactive). For `O=C(CF)N(O)c1ccc(/C=C/c2ccccc2)cc1`, the growth was 77.1% (inactive). In the case of `COc1ccc(/C=C(/C(=O)N2CCCC2)c2cc(OC)c(OC)c(OC)c2)cc1N`, the growth is reported as 20% (inactive). In the case of `Nc1nc(N)c(-c2ccc(Cl)c(Cl)c2)c(/C=C/c2ccc(S(=O)(=O)F)cc2)n1`, the growth is reported as 84.6% (inactive). With `Oc1ccc(O)c2c1C1(Cl)C(Cl)=C(Cl)C2(Cl)C1(Cl)Cl` the growth was 42.3% (inactive). `CN(C)P1(N(C)C)=NP(N(C)C)(N(C)C)=NP(N(C)C)(N(C)C)=N1` was tested, and the growth was 107% (inactive). `CCCCNCCc1ccccn1` was tested, and the growth was 111% (inactive). With `CNC(=O)Oc1cccc(OC)c1` the growth was 109% (inactive). `C=C=[CH][Sn]([c]1ccccc1)([c]1ccccc1)[c]1ccccc1` was tested, and the growth was -81.5% (active). In the case of `NC(=O)SCC(=O)Nc1ccc([As](=O)(O)O)cc1`, the growth is reported as 102% (inactive). With `C[C@]12CC[C@H]3[C@@H](C[C@@H]4N=C(c5ccc(O)cc5)S[C@@]45C[C@H](O)CC[C@]35C)[C@@H]1CC[C@@H]2O` the growth was 72% (inactive). `CC1(C)N=C(N)N=C(N)N1c1ccc(CCCCc2ccc(S(=O)(=O)F)cc2)cc1` was tested, and the growth was 19.3% (inactive). `Nc1c(Br)cc2c3c(cccc13)-c1ccccc1-2` was tested, and the growth was 84.8% (inactive). In the case of `COc1cc2c(cc1OC)CN(C)C(C)C2` (stereo unspecified), the growth is reported as 101% (inactive). With `CC(C)C1c2ccc(O)cc2Oc2nc(N)c(C#N)c(N)c21` (stereo unspecified) the growth was 91% (inactive). With `c1ccc2nc(OCCN3CC3)ccc2c1` the growth was 98.6% (inactive). In the case of `CC1(C)N=C(N)N=C(N)N1c1ccc(CNC(=O)Nc2ccc(S(=O)(=O)F)c(Cl)c2)c(Cl)c1`, the growth is reported as 24.1% (inactive). In the case of `c1ccc(-c2ccc3ccccc3[o+]2)cc1`, the growth is reported as 88.8% (inactive). With `CSc1ccccc1NP1(=O)OCC(C)([N+](=O)[O-])CO1` (stereo unspecified) the growth was 98.2% (inactive). For `CC1COC(=O)C1` (stereo unspecified), the growth was 99.6% (inactive). For `C[CH2][Pb]([CH2]C)([CH2]C)[O]C(=O)COc1ccccc1`, the growth was -21.4% (active). `COc1ccc(/C=C\c2cc(OC)c(OC)c(OC)c2)cc1N/C=C\C(=O)c1c[nH]c2ccccc12` was tested, and the growth was -53.9% (active). In the case of `CCCC(C)(C)c1ccc2c(c1)OC(C)(C)[C@@H]1CC=C(C)C[C@@H]21`, the growth is reported as 102% (inactive). For `OC1(c2ccc(Cl)cc2Cl)c2ccccc2C2=NCCN21` (stereo unspecified), the growth was 83% (inactive). In the case of `CC1(CF)NC(=O)NC1=O` (stereo unspecified), the growth is reported as 114% (inactive). In the case of `O=C(Nc1ccc(S(=O)(=O)F)cc1)Oc1ccccc1`, the growth is reported as 96.3% (inactive).

These compounds were tested on UACC-62 melanoma in the same assay as above. Settings: 10 µM unless noted.
In the case of `Fc1ccc(C2=NN(c3ccccc3)C(c3sc(N(CCCl)CCCl)nc3Cl)C2)cc1` (stereo unspecified), the growth is reported as 59.8% (inactive). With `CC[C@H](C)[C@H](NC(=O)Nc1ccccc1)C(=O)N(C)[C@H](C[C@@H](OC(C)=O)c1nc(C(=O)N[C@@H](Cc2ccccc2)C[C@H](C)C(=O)OC)cs1)C(C)C` the growth was 15.1% (inactive). `c1ccc(CCN2CCCCC2Cc2ccccc2)cc1` (stereo unspecified) was tested, and the growth was 92.4% (inactive). In the case of `CC(=O)O[C@H]1CCC2(C)C(=CCC3C2CCC2(C)/C(=N/OC(=O)c4ccc(N(CCCl)CCCl)cc4)CCC32)C1` (stereo partly specified), the growth is reported as 68.4% (inactive). In the case of `O=[As]c1ccc(C(=O)c2ccc(Oc3ccccc3)cc2)cc1` (stereo unspecified), the growth is reported as -98.1% (active). For `O=[N+]([O-])c1cc([N+](=O)[O-])c(Cl)c(Cl)c1Cl`, the growth was 14.6% (inactive). For `Cc1cc(NC(=O)NCCOc2ccc(N3C(N)=NC(N)=NC3(C)C)cc2Cl)ccc1S(=O)(=O)F`, the growth was 22% (inactive). With `COc1ccc2c(c1)NC1=C(C(=O)OC1)C2c1cc(OC)c(OC)c(OC)c1` (stereo unspecified) the growth was 44.7% (inactive). `C=CCc1ccc(OC(=O)Cc2ccccc2)c(OC)c1` was tested, and the growth was 114% (inactive). In the case of `CC(C)(O)/C=C/C(=O)[C@](C)(O)[C@H]1[C@H](O)C[C@@]2(C)[C@@H]3CC=C4[C@@H](C=C(O)C(=O)C4(C)C)[C@]3(C)C(=O)C[C@]12C`, the growth is reported as -29.9% (active). In the case of `C[C@]12CCc3sc(-c4ccc(Cl)cc4)nc3C1=CC[C@@H]1[C@@H]2CC[C@]2(C)C(=O)CC[C@@H]12`, the growth is reported as 51.1% (inactive). `C=CCC1(CC)C(=O)NC(=S)NC1=O` was tested, and the growth was 101% (inactive). In the case of `NC(Cc1ccc2c(c1)OCO2)c1ccc2c(c1)OCO2` (stereo unspecified), the growth is reported as 92.6% (inactive). With `O=C(CF)N(O)c1ccc(/C=C/c2ccccc2)cc1` the growth was 23.4% (inactive). With `COc1ccc(/C=C(/C(=O)N2CCCC2)c2cc(OC)c(OC)c(OC)c2)cc1N` the growth was 41.5% (inactive). In the case of `Nc1nc(N)c(-c2ccc(Cl)c(Cl)c2)c(/C=C/c2ccc(S(=O)(=O)F)cc2)n1`, the growth is reported as 79.1% (inactive). In the case of `Nc1c(Br)cc([N+](=O)[O-])cc1[N+](=O)[O-]`, the growth is reported as 101% (inactive). `Oc1ccc(O)c2c1C1(Cl)C(Cl)=C(Cl)C2(Cl)C1(Cl)Cl` was tested, and the growth was 37.1% (inactive). With `CN(C)P1(N(C)C)=NP(N(C)C)(N(C)C)=NP(N(C)C)(N(C)C)=N1` the growth was 103% (inactive). `CCCCNCCc1ccccn1` was tested, and the growth was 109% (inactive). With `CNC(=O)Oc1cccc(OC)c1` the growth was 100% (inactive). `C=C=[CH][Sn]([c]1ccccc1)([c]1ccccc1)[c]1ccccc1` was tested, and the growth was -62.3% (active). With `NC(=O)SCC(=O)Nc1ccc([As](=O)(O)O)cc1` the growth was 97.3% (inactive). For `C[C@]12CC[C@H]3[C@@H](C[C@@H]4N=C(c5ccc(O)cc5)S[C@@]45C[C@H](O)CC[C@]35C)[C@@H]1CC[C@@H]2O`, the growth was 28.7% (inactive). For `CC1(C)N=C(N)N=C(N)N1c1ccc(CCCCc2ccc(S(=O)(=O)F)cc2)cc1`, the growth was 19.8% (inactive). For `Nc1c(Br)cc2c3c(cccc13)-c1ccccc1-2`, the growth was 81.2% (inactive). With `COc1cc2c(cc1OC)CN(C)C(C)C2` (stereo unspecified) the growth was 89.4% (inactive). `c1ccc2nc(OCCN3CC3)ccc2c1` was tested, and the growth was 79.3% (inactive). For `CC1(C)N=C(N)N=C(N)N1c1ccc(CNC(=O)Nc2ccc(S(=O)(=O)F)c(Cl)c2)c(Cl)c1`, the growth was 23.9% (inactive). In the case of `c1ccc(-c2ccc3ccccc3[o+]2)cc1`, the growth is reported as 73.1% (inactive). With `CSc1ccccc1NP1(=O)OCC(C)([N+](=O)[O-])CO1` (stereo unspecified) the growth was 101% (inactive). `CC1COC(=O)C1` (stereo unspecified) was tested, and the growth was 106% (inactive). With `C[CH2][Pb]([CH2]C)([CH2]C)[O]C(=O)COc1ccccc1` the growth was 25.3% (inactive). For `COc1ccc(/C=C\c2cc(OC)c(OC)c(OC)c2)cc1N/C=C\C(=O)c1c[nH]c2ccccc12`, the growth was 31% (inactive). `CCCC(C)(C)c1ccc2c(c1)OC(C)(C)[C@@H]1CC=C(C)C[C@@H]21` was tested, and the growth was 98% (inactive). `OC1(c2ccc(Cl)cc2Cl)c2ccccc2C2=NCCN21` (stereo unspecified) was tested, and the growth was 94% (inactive). For `CC1(CF)NC(=O)NC1=O` (stereo unspecified), the growth was 96.8% (inactive). For `O=C(Nc1ccc(S(=O)(=O)F)cc1)Oc1ccccc1`, the growth was 97.5% (inactive).
